# Measured values: PubChem BioAssay (Tox21)
# Inconclusive results are not listed. Unmarked numbers belong to inactive results. The source made the active and inactive calls. Unless noted, the call rests on the fitted dose curve; in most records, active means well fitted cell-killing curve with a large enough effect in the repeat runs; inconclusive means weak or mixed curves, or effect the other way; inactive means no such curve, though single readings can be large or run the other way.
# Biological target: Thyrotropin receptor (Homo sapiens) (UniProt P16473)
# Experiment: qHTS assay to identify small molecule antagonists of the thyroid stimulating hormone receptor (TSHR) signaling pathway (AID 1259385; calls by dose curve; further: nearly all actives have a fitted effect of over 20% in size)
# Details: TSHR-HEK293 cAMP HTRF, TSH-stimulated antagonist mode; series mostly up to 92.4 µM; activity change, negative = inhibition: at the top concentration
# Method in brief: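 TSHR-HEK293 cells (800/well) plated 18 h, then compounds with Ro20-1724 and TSH at 1.5 ng/mL final, 30 min at room temperature. cAMP quantified by HTRF (cAMP-d2/anti-cAMP-cryptate, 1 h); 15 concentrations in triplicate.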
# On the % scale 0 is the no-effect control and ±100 the full control effect; potency means the concentration at half of the fitted maximal effect.
# Thyrotropin receptor (Homo sapiens), sequence (P16473 whole entry, looked up): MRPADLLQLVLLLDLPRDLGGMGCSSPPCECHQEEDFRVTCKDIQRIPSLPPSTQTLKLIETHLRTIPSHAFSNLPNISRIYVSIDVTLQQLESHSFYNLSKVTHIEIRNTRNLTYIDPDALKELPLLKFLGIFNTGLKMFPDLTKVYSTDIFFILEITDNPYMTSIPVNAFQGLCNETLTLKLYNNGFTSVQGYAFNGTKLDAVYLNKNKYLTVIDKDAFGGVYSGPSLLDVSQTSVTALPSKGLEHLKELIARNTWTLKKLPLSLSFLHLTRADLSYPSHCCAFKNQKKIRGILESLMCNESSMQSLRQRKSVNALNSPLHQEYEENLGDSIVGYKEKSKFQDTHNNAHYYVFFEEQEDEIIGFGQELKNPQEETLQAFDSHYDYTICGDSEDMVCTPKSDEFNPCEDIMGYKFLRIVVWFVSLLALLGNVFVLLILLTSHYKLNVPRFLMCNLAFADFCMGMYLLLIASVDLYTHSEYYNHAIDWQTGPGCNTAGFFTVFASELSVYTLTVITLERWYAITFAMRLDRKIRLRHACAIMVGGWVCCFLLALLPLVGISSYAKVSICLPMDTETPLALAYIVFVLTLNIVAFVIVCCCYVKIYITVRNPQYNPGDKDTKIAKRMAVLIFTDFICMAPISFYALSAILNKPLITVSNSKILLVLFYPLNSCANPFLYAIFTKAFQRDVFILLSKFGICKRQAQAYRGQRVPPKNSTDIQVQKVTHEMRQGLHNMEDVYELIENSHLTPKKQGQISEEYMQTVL
SMILES,"activity change, negative = inhibition",Potency
CCN(Cc1cccnc1)C(=O)c1cccc(Cl)c1[C@]1(C)C(=O)N(Cc2ccc(OC)cc2OC)c2ccc(Cl)cc21,-0.316%,
Clc1ccc(C(Cn2ccnc2)OCc2ccc(Sc3ccccc3)cc2)c(Cl)c1 (configuration not stated),-0.53% [at 42.5 µM],
CCCCN1CCCC[C@H]1C(=O)Nc1c(C)cccc1C,-1.98% [at 42.5 µM],
Cn1cc(C(=O)[C@@H]2CCc3nc[nH]c3C2)c2ccccc21,-4.3% [at 42.5 µM],
OCCN1CCN(CC/C=C2/c3ccccc3Sc3ccc(C(F)(F)F)cc32)CC1,-4.61% [at 42.5 µM],
Cc1onc(-c2ccccc2Cl)c1C(=O)N[C@@H]1C(=O)N2[C@@H]1SC(C)(C)[C@@H]2C(=O)O,0.721% [at 42.5 µM],
CCCC(C)c1ccccc1O (configuration not stated),-4.37%,
OCCCCCCCCCCCCBr,-0.711%,
C/C(=C(/OCCOc1ccc(Cl)cc1)c1ccc(Cl)cc1Cl)n1ccnc1,-9.24% [at 42.5 µM],
O=C(c1ccc(F)cc1)C1CCN(CCn2c(=O)[nH]c3ccccc3c2=O)CC1,-0.419% [at 42.5 µM],
Cc1ccc(-n2nc(C(C)(C)C)cc2NC(=O)Nc2ccc(OCCN3CCOCC3)c3ccccc23)cc1,-7.59% [at 42.5 µM],
Cc1cc(N)c(S(=O)(=O)O)cc1Cl,-1.48%,
COCCCC/C(=N\OCCN)c1ccc(C(F)(F)F)cc1,,29.8 µM (active)
C1CCCC1,-2.02%,
O=c1cccccc1O,-9.22%,
Clc1ccc2nsnc2c1NC1=NCCN1,-1.76% [at 42.5 µM],
N#CC1(c2ccc(F)cc2)CCC(=O)CC1,3.75% [at 42.5 µM],
CC(C)(C)CC(C)(C)c1ccc(OCCOCC[N+](C)(C)Cc2ccccc2)cc1,,inactive

# System: not listed separately
# Experiment: qHTS assay to identify small molecule agonists of the estrogen receptor alpha (ER-alpha) signaling pathway in the presence of an antagonist - cell viability counter screen (AID 1259386);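 further: cells exposed to compounds for 22 h at 37 °C before the viability read; nearly all actives have a fitted effect of over 30% in size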
# Details: VM7Luc4E2 viability, CellTiter-Fluor fluorescence, 22 h; series mostly up to 92.4 µM; activity change, negative = cytotoxicity: at the top concentration
# Method in brief: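 Read-out: CellTiter-Fluor fluorescence after 1hr reagent incubation, measured in the same wells as the luciferase readout. VM7Luc4E2 cells were exposed to 15 compound concentrations with 10.0nM ICI-182,780 for 22hr at 37C.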
SMILES,"activity change, negative = cytotoxicity",Potency
Clc1ccc(C(Cn2ccnc2)OCc2ccc(Sc3ccccc3)cc2)c(Cl)c1 (configuration not stated),0.217% [at 42.5 µM],
CCCCN1CCCC[C@H]1C(=O)Nc1c(C)cccc1C,-0.491% [at 42.5 µM],
O=S1(=O)CC(Cl)(Cl)C(Cl)(Cl)C1,,27.3 µM (active)
NC(=O)NS(=O)(=O)c1ccc(N)cc1,0.621% [at 42.5 µM],
COc1cc(-c2ccc(N=C=O)c(OC)c2)ccc1N=C=O,-5.2% [at 42.5 µM],
OCCN1CCN(CC/C=C2/c3ccccc3Sc3ccc(C(F)(F)F)cc32)CC1,-4.32% [at 42.5 µM],
OCCCCCCCCCCCCBr,-3.3%,
C/C(=C(/OCCOc1ccc(Cl)cc1)c1ccc(Cl)cc1Cl)n1ccnc1,0.349% [at 42.5 µM],
O=C(c1ccc(F)cc1)C1CCN(CCn2c(=O)[nH]c3ccccc3c2=O)CC1,-7.13% [at 42.5 µM],
CCC(CN)=C(c1ccccc1)c1ccccc1,2.54% [at 42.5 µM],
CCOC(=O)O[C@]1(C(=O)OCCl)CC[C@H]2[C@@H]3CCC4=CC(=O)C=C[C@]4(C)[C@H]3[C@@H](O)C[C@@]21C,2.78% [at 42.5 µM],
CC(C)OC(=O)c1cc2c(OCC(O)CNC(C)(C)C)cccc2[nH]1 (configuration not stated),-13.7% [at 42.5 µM],
Cc1cccc(N(C)C(=S)Oc2ccc3c(c2)C2CCC3C2)c1 (configuration not stated),-2.13% [at 42.5 µM],
Cc1cc(N)c(S(=O)(=O)O)cc1Cl,6.02%,
COCCCC/C(=N\OCCN)c1ccc(C(F)(F)F)cc1,-3.37% [at 42.5 µM],
C[C@@H](NCCCc1cccc(C(F)(F)F)c1)c1cccc2ccccc12,-4.82% [at 42.5 µM],
O=c1cccccc1O,1.05%,
NNc1nc(-c2ccc(N)cc2)cs1,,30.6 µM (active)
CCCCN(CCCC)C(=O)N(CCCC)CCCC,-2.42%,
Clc1ccc2nsnc2c1NC1=NCCN1,-5.29% [at 42.5 µM],
CCC1OCC(COc2ccc(Oc3ccccc3)cc2)O1 (configuration not stated),-3.36%,
N#CC1(c2ccc(F)cc2)CCC(=O)CC1,7.02% [at 42.5 µM],
CC(C)(C)CC(C)(C)c1ccc(OCCOCC[N+](C)(C)Cc2ccccc2)cc1,,61.1 µM (active)
COc1cc(-c2nc(NC(=O)c3cc4cc(C)cc(C)c4n3CC(=O)O)sc2CCC2CCCCC2)c(OC)cc1Cl,-14.2%,
